# Test results as given in PubChem BioAssay (NCATS).
# Unmarked numbers belong to inactive results. Results filed as inconclusive are left out. Entries that show only a call come without a potency. The source made the active and inactive calls. Unless noted, calls come from the whole dose curve; as a rule, active = well fitted curve in the direction sought with a large enough effect; inconclusive = small, poorly fitted or top-dose-only effect, or another doubt; inactive = no such curve, though single readings can be large; an effect the other way counts as inactive or inconclusive.
# What was measured:
# [1] = tested on: Zika virus NS2B-NS3 protease; assay: Primary screen GU AMC qHTS for Zika virus inhibitors (AID 1347154); note: nearly all actives have a fitted effect of over 70% in size
# Procedure, shortened: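 Fluorogenic AMC-substrate cleavage by noncovalent NS2B-NS3 protease complex (25 nM, pH 8.0 Tris buffer with Tween 20) followed for 15 minutes at room temperature (~20% conversion). Percent inhibition from ex340/em450 signal change, fitted by 4-parameter Hill equation.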
# [2] = molecular target: Glucocorticoid receptor (Homo sapiens) (UniProt P04150); assay: GR-GFP Redistribution (AID 450;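 active = compounds whose dose series gives a full or clear partial fitted curve of increased nuclear translocation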; note: potency is the fitted concentration of half-maximal effect); details: U2OS GR-GFP nuclear translocation, laser cytometry, 2 h
# [3] = molecular target: Glucocorticoid receptor (Homo sapiens) (UniProt P04150); assay: GR-EFC Redistribution (AID 451; calls by dose curve; note: potency is the fitted concentration of half-maximal effect); details: CHO-K1 GR-EFC translocation, beta-gal luminescence, 2 h
# Procedure, shortened: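 Translocation of GR-ED fusion to nuclear EA restores b-gal, read by luminescence after 1 h room-temperature detection. Engineered CHO-K1 biosensor cells, 1,000/well, exposed 2 h at 37 C to titrations up to 46 uM final.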
# [4] = molecular target: Mitogen-activated protein kinase 10 (Mus musculus) (UniProt Q61831); assay: JNK3 AlphaScreen Assay (AID 530; active = well fitted curve in either direction with a large enough effect, not every such curve was filed as active;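 note: kinase came from lysate of stimulated human HepG2 cells; signal reports phosphorylation of biotinylated GST-cJun 1-79 at Ser73 with 10 µM ATP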)
# Procedure, shortened: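 Compound titrations were preincubated 15 minutes at room temperature with substrate, antibody and pre-activated JNK3-containing HepG2 lysate. Reactions were started with 10 uM ATP and stopped with EDTA-containing bead buffer for AlphaScreen detection.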
# [5] = Validation of Assay for Modulators of Lamin A Splicing (AID 1459; active = well fitted curve in the direction sought with a large enough effect in the signal ratio; the % refers to the signal ratio;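 note: cells exposed to compound for two days before reading; ratio rise marks activators and ratio drop marks inhibitors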)
# Procedure, shortened: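 Splicing correction read as GFP (500-530 nm) over DsRed2 (575-640 nm) object intensity after 48 h compound exposure of reporter HeLa S3 clones (600 cells/well, 2% FBS medium); ancitabine and cycloheximide titrations, 0.5% DMSO as vehicle.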
# [6] = molecular target: DNA repair nuclease/redox regulator APEX1 (Homo sapiens) (UniProt P27695); assay: qHTS Validation Assay for Inhibitors of the Human Apurinic/apyrimidinic Endonuclease 1 (APE1) (AID 1705;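 note: TAMRA fluorescence gain over two minutes as APE1 cuts a quenched THF abasic duplex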)
# Procedure, shortened: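 Activity read as rising fluorescence (598 nm emission, 525 nm excitation) from incision of a TAMRA/BHQ-2 duplex carrying a THF abasic site (50 nM). Compound and enzyme sat 15 min at RT before substrate start; signal change between first and third 60-s reads.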
# [7] = qHTS for differential inhibitors of proliferation of Plasmodium falciparum line 7G8 (AID 1815);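 note: potency is the fitted concentration of half-maximal effect; parasite growth measured after three days of incubation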
# [8] = qHTS for differential inhibitors of proliferation of Plasmodium falciparum line GB4 (AID 1816); details: Potency: Plasmodium falciparum GB4 proliferation inhibition;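 note: potency is the fitted concentration of half-maximal effect; parasite growth measured after 72 h incubation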
# [9] = qHTS for differential inhibitors of proliferation of Plasmodium falciparum line 3D7 (AID 1876); note: potency is the fitted concentration of half-maximal effect
# [10] = qHTS for differential inhibitors of proliferation of Plasmodium falciparum line D10 (AID 1877);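 note: potency is the fitted concentration of half-maximal effect; parasites grown with compound for 72 h before DNA staining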
# [11] = qHTS for differential inhibitors of proliferation of Plasmodium falciparum line Dd2 (AID 1882); details: Potency: Plasmodium falciparum Dd2 proliferation inhibition; note: potency is the fitted concentration of half-maximal effect; nearly all actives have a fitted effect of over 65% in size
# Procedure, shortened: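 Dd2-infected erythrocytes (0.3% parasitemia, 2.5% hematocrit final) incubated with compound 72 h at 37 C, 5% CO2; lysed with saponin/Triton buffer containing SYBR Green I, incubated overnight in the dark, then read by fluorescence (485/535 nm). Normalized to 0.29 uM artemisinin and DMSO.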
# [12] = qHTS for differential inhibitors of proliferation of Plasmodium falciparum line W2 (AID 1883); details: Potency: Plasmodium falciparum W2 proliferation inhibition;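 note: potency is the fitted concentration of half-maximal effect; parasites grown with compound for 72 h before lysis and staining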
# [13] = qHTS for differential inhibitors of proliferation of Plasmodium falciparum line HB3 (AID 1886); details: Potency: Plasmodium falciparum HB3 proliferation inhibition;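 note: potency is the fitted concentration of half-maximal effect; parasites grown with compound for 72 h before SYBR Green readout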
# [14] = molecular target: ATP-dependent DNA helicase Q1 (Homo sapiens) (UniProt P46063); assay: qHTS Validation Assay for Inhibitors of RecQ-Like Dna Helicase 1 (RECQ1) (AID 2353)
# Procedure, shortened: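 50 nM RECQ1T1 preincubated 15 min with compound in Tris pH 8.0 buffer with MgCl2, DTT, Tween-20 and 2.5 ug/ml poly(dI-dC); started with 200 nM TAMRA/BHQ-2 forked duplex and 2 mM ATP. Unwinding read as fluorescence (525/598 nm), two reads 2 h apart.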
# [15] = molecular target: M-phase phosphoprotein 8 (Homo sapiens) (UniProt Q99549); assay: qHTS Validation Assay for Inhibitors for MPP8 Chromodomain Interactions with Methylated Histone Tails (AID 488949);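 note: AlphaScreen signal from MPP8 chromodomain bound to biotinylated H3K9me3 peptide; top concentration of the series differs between compounds; nearly all actives have a fitted effect of over 55% in size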
# Procedure, shortened: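 AlphaScreen proximity signal from streptavidin donor and Ni-chelate acceptor beads (10 ug/mL each) reported binding of MPP8 to trimethyl-K9 H3(1-18) peptide, both at 50 nM. The complex formed 30 min before a 30 min compound exposure at room temperature, in PBS pH 7.4.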
# [16] = molecular target: Thyrotropin receptor (Homo sapiens) (UniProt P16473); assay: qHTS Assay for Antagonists of the Thyroid Stimulating Hormone Receptor (AID 488980)
# Procedure, shortened: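 Inhibition of cAMP raised by EC80 TSH (4 nM final) was read by HTRF, with lysate cAMP competing against cAMP-d2 for cryptate antibody after 30 min at room temperature. The cells were transfected HEK293 held in phosphodiesterase inhibitor RO 20-1724 at 70 uM.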
# [17] = molecular target: Thyrotropin-releasing hormone receptor (Homo sapiens) (UniProt P34981); assay: qHTS for Small Molecule Agonists and Allosteric Enhancers of Human TRH Receptor: Validation Screen for Agonists (AID 493127;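 active = calcium activation more than 3 SD above the typical response in the agonist read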;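 note: intracellular calcium rise by fluo-8 fluorescence before TRH EC20 addition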); details: TRH receptor agonist cell assay; at 2 µM; hits give high values
# Procedure, shortened: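 Cells 2000/well, 10% FCS, 18 h 33.5C/5% CO2 → fluo-8 Ca dye, RT 30 min–1.5 h → FDSS baseline 10 × 1 s → compound added → 230 cycles (1 s/cycle) agonist mode. TRH controls.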
# [18] = molecular target: Galactokinase (Homo sapiens) (UniProt P51570); assay: qHTS Validation Assay for Inhibitors of Human Galactokinase (GALK) (AID 493189)
# Procedure, shortened: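 Inhibition was measured as remaining ATP, detected by luciferase luminescence after a 1 h room-temperature reaction. Final conditions: 5 nM GALK, 100 uM galactose, 35 uM ATP, pH 8.0 HEPES buffer.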
# [19] = molecular target: DNA dC->dU-editing enzyme APOBEC-3G (Homo sapiens) (UniProt Q9HC16); assay: qHTS for inhibitors of Vif-A3G interactions: Validation (AID 588379)
# Procedure, shortened: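 HeLa cells stably expressing Vif and A3G-eYFP, 700 cells/well, incubated overnight at 37 deg C, then exposed to compound overnight at 37 deg C. Inhibition of Vif-mediated degradation read as increased yellow fluorescence (Ex 488/Em 500-530) by laser-scanning cytometry.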
# [20] = molecular target: Voltage-gated inwardly rectifying potassium channel KCNH2 (Homo sapiens) (UniProt Q12809); assay: qHTS Assay for Small Molecule Inhibitors of the Human hERG Channel Activity (AID 588834);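 note: potency is the fitted concentration of half-maximal effect; lower thallium flux fluorescence means stronger hERG block; nearly all actives have a fitted effect of over 50% in size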
# Procedure, shortened: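 Kinetic FDSS fluorescence; U2OS + hERG BacMam (~100 virus particles/cell); FluxOR Tl+ flux; ~10 min cpd; AC50 (Hill).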
# [21] = Primary qHTS for small molecule stabilizers of the endoplasmic reticulum resident proteome: Secreted ER Calcium Modulated Protein (SERCaMP) assay (AID 1508630)
# Procedure, shortened: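 GLuc-SERCaMP-expressing SH-SY5Y cells, pretreated 16 h with compound, are challenged with thapsigargin to empty ER calcium stores; after 4 h, coelenterazine is added directly to the medium and luminescence is imaged.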
# [22] = AP1 Signaling Pathway (AID 357; active = well fitted curve in either direction with a large enough effect, not every such curve was filed as active;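 note: ME-180 reporter cells stimulated with EGF at its EC50 level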); details: ME-180 AP-1-bla reporter, EGF-induced, beta-lactamase ratio, 5 h
# Procedure, shortened: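 Beta-lactamase reporter under AP-1 response element, ME-180 background. Stimulus: EC50 EGF. Compound exposure 5 h, 37 °C. Detection: CCF4, 2.5 h RT, 460/530 nm. Values: AC50 from titration.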
# [23] = Stat Signaling Pathway (AID 446; active = well fitted curve in either direction with a large enough effect, not every such curve was filed as active;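 note: ME-180 cervical cancer cells given 40 pM IL-6 alongside compound; SIE-controlled beta-lactamase reporter measured as 460/530 nm FRET emission ratio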); details: ME-180 SIE beta-lactamase reporter, IL-6 stimulated, 5 h
# Procedure, shortened: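 Screening format detects activators and inhibitors alike: ME-180 SIE-bla cells stimulated at 40 pM IL-6 for 5 hrs with compound, then dual-emission beta-lactamase read at 405 nm excitation.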
# [24] = molecular target: Guanine nucleotide-binding protein G(i) subunit alpha-1 (Homo sapiens) (UniProt P63096); assay: qHTS Assay for Inhibitors of RGS12 GoLoco Motif Activity (Green Fluorophore) (AID 879);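 note: negative values mean loss of peptide binding seen as reduced polarization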
# Procedure, shortened: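 Fluorescence polarization assay: 50 nM Gαi1 with 10 nM FITC-labeled RGS12 GoLoco peptide in 10 mM Tris pH 7.5, 150 mM NaCl, 0.1 mM GDP, 0.05% NP40, 10 min at room temperature with compound.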
# [25] = molecular target: Pyruvate kinase (Leishmania mexicana) (UniProt Q27686); assay: qHTS Validation Assay for Inhibitors of Leishmania Mexicana Pyruvate Kinase (AID 945)
# Procedure, shortened: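 LmPYK E451W 0.2 nM; 0.5 mM PEP, 0.1 mM ADP, 7 mM MgCl2, 50 mM KCl, imidazole pH 7.2, 0.01% Tween 20, 0.05% BSA; 1 h RT; PKLight luminescence; DMSO-normalized.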
# [26] = molecular target: Alpha-galactosidase A (Homo sapiens) (UniProt P06280); assay: Counterscreen for Glucocerebrosidase Inhibitors: qHTS Assay for Human alpha-Galactosidase at pH 4.5 (AID 992)
# Procedure, shortened: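 Concentration-response curves (0.7 nM to 77 uM final) were modeled with the Hill equation to give AC50. Reactions: 2 nM enzyme, 80 uM fluorogenic alpha-galactoside, pH 4.5 citric acid buffer, 20 min, room temperature.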
# [27] = molecular target: alpha-glucosidase (Oryza sativa, rice) (UniProt Q653V4); assay: Counterscreen for Glucocerebrosidase Inhibitors: qHTS Assay for Rice alpha-Glucosidase at pH 5.0 (AID 997)
# Procedure, shortened: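 Rice alpha-glucosidase (4 nM final) with 400 uM 4-methylumbelliferyl-alpha-D-glucopyranoside in citrate buffer pH 5.0, 20 min at room temperature, stopped at pH 10; fluorescence 365/440 nm, compounds 0.7 nM–77 uM, AC50 from Hill fits.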
# [28] = Counterscreen qHTS for small molecule stabilizers of the endoplasmic reticulum resident proteome: GLuc-NoTag assay (AID 1508627);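 note: SH-SY5Y cells given compound then 100 nM thapsigargin to empty ER calcium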
# Procedure, shortened: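 Luminescence of Gaussia luciferase secreted into the medium (coelenterazine, 0.07x final, unlysed cells) was the read-out. Human SH-SY5Y neuroblastoma cells constitutively secreting untagged GLuc received compound for 19 h, then 100 nM thapsigargin for 4 h.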
# [29] = Confirmatory qHTS for small molecule stabilizers of the endoplasmic reticulum resident proteome: Secreted ER Calcium Modulated Protein (SERCaMP) assay (AID 1508628); note: potency is the fitted concentration of half-maximal effect; nearly all actives have a fitted effect of over 40% in size
# Procedure, shortened: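 SH-SY5Y cells stably expressing GLuc-SERCaMP, treated 16 h with compound (primary 1.53, 7.67, 38.3 uM; confirmation 11 concentrations, up to 76.6 uM), then 100 nM thapsigargin for 4 h. Secreted Gaussia luciferase in medium read by coelenterazine luminescence.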
# [30] = NCATS anti-infectives library activity on HEK293 viability as a counter-qHTS vs the C. elegans viability qHTS (AID 1745854);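 note: HEK293 cells exposed to compounds for 24 hr before the viability read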
# Procedure, shortened: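 Compounds were acoustically plated (several concentrations, 1:5, final up to 41.7 uM), then 1500 HEK293 cells added per well and incubated 24 hr at 37C, 5% CO2. CellTiter-Glo was added and luminescence read after 10 min.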
# Sequence of Glucocorticoid receptor (Homo sapiens) (P04150 whole entry, looked up, the tested form may be a part): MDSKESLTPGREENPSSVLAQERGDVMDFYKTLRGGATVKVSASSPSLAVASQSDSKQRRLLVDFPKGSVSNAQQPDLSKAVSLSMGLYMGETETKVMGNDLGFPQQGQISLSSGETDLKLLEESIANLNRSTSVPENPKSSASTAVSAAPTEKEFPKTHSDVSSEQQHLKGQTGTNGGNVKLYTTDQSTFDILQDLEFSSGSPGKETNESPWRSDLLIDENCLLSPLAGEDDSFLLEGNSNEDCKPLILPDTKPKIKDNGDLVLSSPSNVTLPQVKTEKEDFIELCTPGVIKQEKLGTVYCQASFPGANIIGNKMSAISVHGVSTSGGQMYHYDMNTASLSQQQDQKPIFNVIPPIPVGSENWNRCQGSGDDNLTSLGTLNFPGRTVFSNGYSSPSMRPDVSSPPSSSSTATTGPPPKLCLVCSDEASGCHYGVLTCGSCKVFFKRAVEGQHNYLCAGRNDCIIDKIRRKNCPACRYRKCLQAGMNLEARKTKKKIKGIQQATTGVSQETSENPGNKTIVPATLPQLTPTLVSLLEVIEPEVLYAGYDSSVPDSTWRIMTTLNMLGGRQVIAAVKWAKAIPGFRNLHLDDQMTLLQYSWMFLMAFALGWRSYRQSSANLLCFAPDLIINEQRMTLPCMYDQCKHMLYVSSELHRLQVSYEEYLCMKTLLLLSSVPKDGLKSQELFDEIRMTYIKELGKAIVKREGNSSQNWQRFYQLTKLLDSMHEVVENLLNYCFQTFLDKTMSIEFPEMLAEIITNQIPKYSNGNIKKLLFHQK
# Sequence of DNA dC->dU-editing enzyme APOBEC-3G (Homo sapiens) (Q9HC16 whole entry, looked up): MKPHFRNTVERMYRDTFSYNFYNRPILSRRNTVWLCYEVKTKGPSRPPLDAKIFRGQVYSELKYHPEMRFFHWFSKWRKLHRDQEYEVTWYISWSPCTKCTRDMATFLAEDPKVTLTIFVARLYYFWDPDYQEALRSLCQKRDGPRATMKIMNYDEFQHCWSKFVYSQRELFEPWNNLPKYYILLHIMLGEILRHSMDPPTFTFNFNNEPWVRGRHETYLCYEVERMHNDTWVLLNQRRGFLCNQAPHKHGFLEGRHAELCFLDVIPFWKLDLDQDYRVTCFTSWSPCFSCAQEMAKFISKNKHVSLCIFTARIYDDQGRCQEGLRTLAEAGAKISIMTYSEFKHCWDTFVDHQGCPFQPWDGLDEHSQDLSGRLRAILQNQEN
# Sequence of Galactokinase (Homo sapiens) (P51570 whole entry, looked up): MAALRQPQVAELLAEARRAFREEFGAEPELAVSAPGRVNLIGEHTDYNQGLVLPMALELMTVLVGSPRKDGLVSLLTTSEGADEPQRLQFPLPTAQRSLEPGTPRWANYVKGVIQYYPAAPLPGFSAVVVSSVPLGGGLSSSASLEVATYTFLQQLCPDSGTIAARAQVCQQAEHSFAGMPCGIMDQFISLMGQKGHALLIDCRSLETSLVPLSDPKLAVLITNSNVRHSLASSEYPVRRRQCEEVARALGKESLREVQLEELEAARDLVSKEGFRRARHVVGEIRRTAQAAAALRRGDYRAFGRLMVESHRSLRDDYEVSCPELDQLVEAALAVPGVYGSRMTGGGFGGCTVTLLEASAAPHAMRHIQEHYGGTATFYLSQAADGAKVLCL
# Sequence of DNA repair nuclease/redox regulator APEX1 (Homo sapiens) (P27695 whole entry, looked up): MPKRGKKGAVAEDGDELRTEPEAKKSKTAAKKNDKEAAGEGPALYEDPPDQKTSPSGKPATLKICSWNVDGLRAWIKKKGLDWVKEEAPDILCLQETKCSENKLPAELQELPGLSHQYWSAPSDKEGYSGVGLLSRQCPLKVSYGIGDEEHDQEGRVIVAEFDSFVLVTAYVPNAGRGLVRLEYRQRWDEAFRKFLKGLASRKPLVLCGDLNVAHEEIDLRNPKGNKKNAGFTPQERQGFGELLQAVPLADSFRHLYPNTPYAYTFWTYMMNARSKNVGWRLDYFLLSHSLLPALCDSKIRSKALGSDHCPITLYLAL
# Sequence of ATP-dependent DNA helicase Q1 (Homo sapiens) (P46063 whole entry, looked up): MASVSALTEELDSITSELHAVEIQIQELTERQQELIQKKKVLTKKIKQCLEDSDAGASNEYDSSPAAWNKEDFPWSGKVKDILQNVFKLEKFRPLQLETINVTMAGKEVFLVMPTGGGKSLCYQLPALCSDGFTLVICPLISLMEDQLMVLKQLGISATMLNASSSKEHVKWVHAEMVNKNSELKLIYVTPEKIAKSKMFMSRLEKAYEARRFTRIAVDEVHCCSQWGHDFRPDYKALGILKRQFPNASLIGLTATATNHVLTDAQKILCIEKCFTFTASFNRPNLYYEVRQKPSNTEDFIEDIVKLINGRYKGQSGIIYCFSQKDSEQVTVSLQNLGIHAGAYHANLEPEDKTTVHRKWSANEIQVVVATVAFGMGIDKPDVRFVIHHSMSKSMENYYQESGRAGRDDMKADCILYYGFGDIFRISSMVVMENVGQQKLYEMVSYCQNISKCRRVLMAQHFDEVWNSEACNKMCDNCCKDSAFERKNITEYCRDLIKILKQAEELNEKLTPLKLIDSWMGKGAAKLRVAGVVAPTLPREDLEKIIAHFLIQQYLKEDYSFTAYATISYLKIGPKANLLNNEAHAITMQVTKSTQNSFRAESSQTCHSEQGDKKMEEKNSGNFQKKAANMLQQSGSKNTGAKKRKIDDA
# Sequence of Pyruvate kinase (Leishmania mexicana) (Q27686 2-499 E452W): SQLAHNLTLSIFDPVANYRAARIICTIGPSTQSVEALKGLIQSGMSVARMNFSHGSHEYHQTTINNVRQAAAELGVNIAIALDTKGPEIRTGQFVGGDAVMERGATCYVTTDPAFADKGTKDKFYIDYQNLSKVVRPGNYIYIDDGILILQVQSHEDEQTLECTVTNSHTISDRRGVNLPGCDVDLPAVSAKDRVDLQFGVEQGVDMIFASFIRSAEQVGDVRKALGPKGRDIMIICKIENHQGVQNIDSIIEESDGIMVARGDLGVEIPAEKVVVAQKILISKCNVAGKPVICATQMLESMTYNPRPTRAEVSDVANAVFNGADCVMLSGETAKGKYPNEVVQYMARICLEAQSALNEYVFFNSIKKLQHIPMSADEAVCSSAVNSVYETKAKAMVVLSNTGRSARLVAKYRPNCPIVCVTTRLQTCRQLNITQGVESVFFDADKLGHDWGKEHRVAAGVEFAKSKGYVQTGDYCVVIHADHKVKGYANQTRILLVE
# Sequence of Guanine nucleotide-binding protein G(i) subunit alpha-1 (Homo sapiens) (P63096 whole entry, looked up): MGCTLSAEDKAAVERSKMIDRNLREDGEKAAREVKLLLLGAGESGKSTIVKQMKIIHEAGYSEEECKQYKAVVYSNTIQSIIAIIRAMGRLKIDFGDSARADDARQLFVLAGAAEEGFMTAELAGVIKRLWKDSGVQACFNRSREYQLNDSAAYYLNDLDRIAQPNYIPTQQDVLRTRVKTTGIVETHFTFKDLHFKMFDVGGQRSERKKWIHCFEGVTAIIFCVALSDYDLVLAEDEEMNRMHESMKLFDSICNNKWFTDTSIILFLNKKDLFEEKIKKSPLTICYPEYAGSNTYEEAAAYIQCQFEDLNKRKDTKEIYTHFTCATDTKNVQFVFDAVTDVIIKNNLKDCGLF
# Sequence of Thyrotropin-releasing hormone receptor (Homo sapiens) (P34981 whole entry, looked up): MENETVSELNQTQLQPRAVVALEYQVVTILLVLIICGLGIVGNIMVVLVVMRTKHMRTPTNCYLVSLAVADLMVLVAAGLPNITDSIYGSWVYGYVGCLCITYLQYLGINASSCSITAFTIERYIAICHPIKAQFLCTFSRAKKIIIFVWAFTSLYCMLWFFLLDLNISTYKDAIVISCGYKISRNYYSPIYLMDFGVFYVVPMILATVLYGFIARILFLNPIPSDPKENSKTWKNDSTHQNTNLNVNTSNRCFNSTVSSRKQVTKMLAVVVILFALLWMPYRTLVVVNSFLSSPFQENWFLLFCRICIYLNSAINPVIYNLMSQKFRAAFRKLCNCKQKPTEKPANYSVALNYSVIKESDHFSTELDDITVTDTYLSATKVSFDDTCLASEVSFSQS
# Sequence of Voltage-gated inwardly rectifying potassium channel KCNH2 (Homo sapiens) (Q12809 whole entry, looked up): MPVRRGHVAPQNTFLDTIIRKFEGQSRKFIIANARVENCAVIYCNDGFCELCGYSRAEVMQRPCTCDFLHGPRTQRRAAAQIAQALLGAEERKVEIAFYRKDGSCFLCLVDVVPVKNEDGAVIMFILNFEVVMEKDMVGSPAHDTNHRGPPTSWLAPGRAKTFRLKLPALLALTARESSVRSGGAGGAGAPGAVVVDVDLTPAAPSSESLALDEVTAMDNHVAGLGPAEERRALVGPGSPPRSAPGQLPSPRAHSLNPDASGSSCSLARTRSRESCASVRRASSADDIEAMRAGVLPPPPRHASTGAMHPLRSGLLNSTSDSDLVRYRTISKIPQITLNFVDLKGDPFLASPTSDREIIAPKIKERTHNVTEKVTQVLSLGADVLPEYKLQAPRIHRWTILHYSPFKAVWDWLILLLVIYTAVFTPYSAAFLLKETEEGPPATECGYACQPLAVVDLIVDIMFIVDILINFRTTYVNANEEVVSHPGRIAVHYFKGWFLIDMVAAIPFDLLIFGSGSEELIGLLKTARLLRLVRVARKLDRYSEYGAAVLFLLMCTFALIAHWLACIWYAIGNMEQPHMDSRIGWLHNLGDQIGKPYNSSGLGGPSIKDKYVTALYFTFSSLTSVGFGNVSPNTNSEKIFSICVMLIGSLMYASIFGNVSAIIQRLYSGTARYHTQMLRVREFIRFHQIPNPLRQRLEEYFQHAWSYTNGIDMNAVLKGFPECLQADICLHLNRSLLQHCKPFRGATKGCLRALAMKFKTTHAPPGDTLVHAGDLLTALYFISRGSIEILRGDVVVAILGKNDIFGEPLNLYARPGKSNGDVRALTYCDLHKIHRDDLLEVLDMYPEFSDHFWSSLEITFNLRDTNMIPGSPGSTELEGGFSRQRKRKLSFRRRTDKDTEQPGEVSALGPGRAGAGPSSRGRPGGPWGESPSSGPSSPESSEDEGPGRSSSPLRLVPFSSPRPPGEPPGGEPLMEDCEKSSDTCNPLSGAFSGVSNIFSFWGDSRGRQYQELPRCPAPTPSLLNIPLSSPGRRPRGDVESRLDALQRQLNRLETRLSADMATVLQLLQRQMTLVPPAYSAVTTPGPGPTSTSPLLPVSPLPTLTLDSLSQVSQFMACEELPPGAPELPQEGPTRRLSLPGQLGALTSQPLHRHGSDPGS
smiles,measurement,setting,value
O=C(C1CCCCC1)N(CCN1CCN(c2ccccc2CO)CC1)c1ccccn1,Potency,[1],inactive
CCCNC(=O)[C@H]1O[C@@H]1C(=O)N[C@H](C(=O)N1CCC[C@H]1C(=O)OC)[C@@H](C)CC,Potency,[1],inactive
O=C(NCCCCN1CCN(c2cccc(Cl)c2Cl)CC1)c1ccc2c(c1)Cc1ccccc1-2,Potency,[1],inactive
FC(F)(F)c1cc(CO[C@H]2CCCN[C@H]2c2ccccc2)cc(C(F)(F)F)c1,Potency,[2],> 46 µM
same,Potency,[3],> 46 µM
same,Potency,[4],inactive
same,outcome,[5],inactive
same,Potency,[6],inactive
same,Potency,[7],7.94 µM (active)
same,Potency,[8],11.2 µM (active)
same,Potency,[9],11.2 µM (active)
same,Potency,[10],11.2 µM (active)
same,Potency,[11],12.6 µM (active)
same,Potency,[12],7.08 µM (active)
same,Potency,[13],12.6 µM (active)
same,Potency,[14],inactive
same,Potency,[15],inactive
same,outcome,[16],inactive
same,activation,[17],2.81%
same,outcome,[18],inactive
same,Potency,[19],inactive
same,Potency,[20],8.91 µM (active)
same,Potency,[1],inactive
same,Potency,[21],inactive
COc1ccc(CCN(C)CCC[C@@](C#N)(c2ccc(OC)c(OC)c2)C(C)C)cc1OC,"activity change, negative = inhibition",[22]; at 17.2 µM (top of the series),2.2%
same,"activity change, negative = inhibition",[22]; at 38 µM (top of the series),10.5%
same,"activity, negative = inhibition",[23]; at 17.2 µM (top of the series),-16.1%
same,"activity, negative = inhibition",[23]; at 38 µM (top of the series),-6.6%
same,Potency,[4],inactive
same,outcome,[24],inactive
same,Potency,[25],inactive
same,outcome,[26],inactive
same,outcome,[27],inactive
same,Potency,[19],inactive
same,Potency,[1],inactive
same,Potency,[28],inactive
same,Potency,[29],12.6 µM (active)
same,outcome,[30],inactive
